# Vif-A3F inh: blocks the Vif interaction with APOBEC3F; 390,000 compounds, 0.2% hits; HeLa A3F-eYFP + Vif (tagged APOBEC3F with the HIV-1 protein that degrades it), YFP fluorescence increase; Potency, µM (highest dose often 46.1 µM), without a hit: at the highest dose activity, negative = active; AID 602313; further: potency means the concentration at half of the fitted maximal effect; % of control where 0% means no effect; nearly all actives have a fitted effect of over 65% in size
#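 HeLa cells stably expressing Vif plus C-terminally eYFP-tagged A3F were seeded, incubated overnight at 37 deg C, dosed with compound, incubated overnight again at 37 deg C. Yellow fluorescence (Ex 488/Em 500-530) reported blocked Vif-mediated A3F-eYFP degradation.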
# SW480 rerep: DNA re-replication induction in SW480 cells | Potency, µM (series often up to 46.1 µM), without a hit: top-dose re-replication activation, usual class: activators | 340,000 compounds, 1.8% hits | SW480 DNA re-replication, Hoechst DNA content imaging, 48 h; further: potency means the concentration at half of the fitted maximal effect; % of control where 0% means no effect; nearly all actives have a fitted effect of over 55% in size
#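 First, 250 cells per well were seeded. Next, compound or vehicle (23 nL) was pinned in, plates sat 48 hr at 37 C. Finally Hoechst was added for 40 min before fluorescence scanning.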
# Giardia killer: kills Giardia lamblia; AID 540267; Giardia lamblia trophozoite viability; 340,000 compounds, 0.15% hits; activity change, % at 7.66 µM, hits read low; in the data active means activity change below about -80%; inconclusive means between about -30% and that limit;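 further: parasites exposed to compound for two days anaerobically before the ATP read; on the % scale 0 is the no-effect control and ±100 the full control effect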
#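 Luminescent ATP signal served as the viability read-out, measured 15-30 min after adding ATP detection reagent to trophozoites that had been incubated with compounds for 48 hrs at 37 deg C anaerobically at 100 cells/well.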
# Vif-A3G inh: blocks the Vif interaction with human APOBEC3G. Q9HC16. HeLa A3G-eYFP + Vif (tagged APOBEC3G with the HIV-1 protein that degrades it), YFP fluorescence, overnight. Potency, µM (highest dose often 46.1 µM), for inactives: at the top dose activity, negative = active, actives largely listed as inhibitors. 410,000 compounds, 0.076% hits. AID 602310; further: potency means the concentration at half of the fitted maximal effect; on the % scale 0 is the no-effect control and ±100 the full control effect; nearly all actives have a fitted effect of over 60% in size
# Target sequence (Q9HC16 whole entry, looked up): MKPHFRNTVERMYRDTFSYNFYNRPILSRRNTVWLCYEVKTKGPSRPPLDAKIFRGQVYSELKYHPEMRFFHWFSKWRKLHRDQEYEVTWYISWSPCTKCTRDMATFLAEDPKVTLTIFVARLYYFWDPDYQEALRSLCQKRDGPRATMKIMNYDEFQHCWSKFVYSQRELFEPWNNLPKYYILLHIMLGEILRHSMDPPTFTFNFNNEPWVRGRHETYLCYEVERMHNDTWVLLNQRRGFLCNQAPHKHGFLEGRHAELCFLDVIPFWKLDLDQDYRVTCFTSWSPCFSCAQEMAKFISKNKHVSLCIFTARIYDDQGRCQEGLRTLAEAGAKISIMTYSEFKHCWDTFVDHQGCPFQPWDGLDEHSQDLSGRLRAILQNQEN
#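 HeLa cells stably expressing Vif and C-terminally eYFP-tagged A3G, seeded overnight at 37 deg C, then exposed to compound by pintool overnight at 37 deg C. Rise in yellow fluorescence (Ex 488/Em 500-530, Acumen) marks blocked Vif-driven A3G degradation.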
# IL1B secr inh: blocks inflammasome-driven IL-1 beta release | 360,000 compounds, 4.7% hits | THP-1 LPS/ATP IL-1B secretion, AlphaLISA, 16 h; stronger effect = lower value | AID 743279 | activity change, % at 57.5 µM; in the data active means activity change below about -50%; inconclusive means mostly about -30% to -49%; further: on the % scale 0 is the no-effect control and ±100 the full control effect
#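 Secreted IL-1B measured by AlphaLISA bead assay after 16 h compound exposure of THP-1 cells; compounds (final up to 57.5 uM) added 1 h before LPS (250 ng/mL) and ATP (1.25 mM) stimulation; lower signal means less secretion.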
# MCF10A rereplic: induces DNA re-replication in MCF 10a normal breast cells | MCF 10A DNA re-replication, Hoechst nuclear intensity, 48 h | Potency, µM (series often up to 46.1 µM), inactives show at the highest dose activity, positive = re-replication, actives largely listed as activators | 350,000 compounds, 2.9% hits | AID 624296; further: potency means the concentration at half of the fitted maximal effect; % of control where 0% means no effect; nearly all actives have a fitted effect of over 50% in size
# * = called active by the depositor; u = inconclusive; x = no result shown; [ ] = remark or other dose. Sampled rows, rich in hits. Any-hit rate of the full collection: about 6.9%. Unless noted, the call rests on the fitted dose curve; in most records, active means well fitted curve in the direction sought with a large enough effect; inconclusive means small, poorly fitted or top-dose-only effect, or another doubt; inactive means no such curve, though single readings can be large; an effect the other way counts as inactive or inconclusive.
SMILES,Vif-A3F inh,SW480 rerep,Giardia killer,Vif-A3G inh,IL1B secr inh,MCF10A rereplic
CN(C)c1ccc(C(C(=O)NCC2CCCO2)N(C(=O)c2snc(C(N)=O)c2N)c2ccc3c(c2)OCO3)cc1 (centres undefined),4.3%,-7.3%,1.9,-4.3%,-66.1*,-3.2%
O=C(CNCc1ccc(Cl)cc1)Nc1ccc(C(=O)N2CCCCC2)cc1,4.5%,-7.1%,14.0,-5.3%,-11.7,0.0%
CCOC(=O)c1sc2nccc(N(C)C)c2c1N=CNOCc1ccccc1,6.8%,u,-8.6,1.0%,-7.5,20.6µM*
O=C(NC1CC(=O)N(c2cccc(F)c2)C1)c1ccc(S(=O)(=O)N2CCCCC2)cc1 (centres undefined),1.4%,x,x,-2.4%,x,x
O=C(O)COc1ccc(/C=C/c2nc3ccc([N+](=O)[O-])cc3s2)cc1,5.6%,8.3%,u,1.5%,0.0,11.6µM*
CCCCOc1ccc(C(=O)Nc2ccc3c(c2)OCO3)cc1,-10.5%,-26.2%,11.9,-5.4%,-13.7,u
O=c1[nH]cnc2c1[nH]c(=S)n2C1O[C@@H](CO)[C@H](O)[C@@H]1O (some centres undefined),x,x,-5.5,0.3%,x,x
O=C(NCc1ccccc1)NC1(C(=O)N2CCN(c3ncccn3)CC2)CCCCC1,-10.2%,4.3%[9.22 µM],15.1,2.2%,30.4,23.1µM*
COCCNC(=O)c1ccccc1NC(=O)Cc1ccccc1,6.7%,2.0%,10.9,0.5%,2.9,22.1%
CCCCn1c(=O)[nH]c(=O)c2c1nc(-c1ccccn1)n2CC,-17.8%,-20.2%,21.9,0.2%,2.4,7.0%
COC(=O)c1ccc2c(c1)C(C)(C)C(/C=C/c1ccccc1O)=[N+]2C,u,5.62µM*,10.1,u,-100.3*,7.08µM*
CN1C2CCC1/C(=C\c1ccccc1)C(=O)/C2=C\c1ccccc1,u,u,3.0,u,-95.1*,u
CS(=O)(=O)N(Cc1ccc(Cl)cc1)c1ccc(C(=O)N2CCN(c3ccccc3)CC2)cc1,2.2%,0.2%,0.1,0.1%,-50.7*,16.5%
O=C1CCCC(O)=C1Sc1ccccc1C(=O)O,0.1%,-2.1%,31.7,3.1%,-2.7,12.5%
CCS(=O)(=O)N1CCc2cc(C(=O)NCc3ccc(Cl)cc3)ccc21,5.4%,x,x,1.1%,x,x
COc1ccccc1CCn1cnc(-c2ccc(Br)cc2)c1C(C)C,x,x,x,x,0.0,x
CC(=O)N1c2ccc(S(=O)(=O)N3CCCCCC3)cc2CC1C(=O)NC(C)C (centres undefined),3.4%,x,x,2.1%,x,x
CC(=O)c1ccc(NC(=O)C2CCC(CNS(=O)(=O)c3ccc4c(c3)CCCC(=O)N4)CC2)cc1 (centres undefined),-2.1%,x,x,1.3%,x,x
Cc1ccc(NC(=O)Cn2c(=O)n(Cc3nc(-c4ccccc4)no3)c(=O)c3ccccc32)c(C)c1,-8.9%,x,x,0.7%,x,x
Cc1ccccc1C(=O)NNC(=S)Nc1cccc(C(F)(F)F)c1,5.5%,2.8%,8.3,1.1%,-1.6,u
CCc1cccc(C)c1NC(=O)Cn1ccn(Cc2ccc(Cl)cc2)c(=O)c1=O,2.9%,x,x,1.8%,x,x
O=C1C=CC(c2c[nH]c3ccccc23)CC1 (centres undefined),x,x,x,x,-108.4*,x
Cc1c(Cl)cccc1NC(=S)N1CCCN(Cc2ccc(F)cc2)C1,1.5%,u,6.3,4.8%,-88.1*,23.9%
c1ccc(CN2CCN(c3nc(N4CCOCC4)c4ccccc4n3)CC2)cc1,2.8%,u,-2.4,0.9%,1.1,16.4µM*
O=C(Nc1ccc([N+](=O)[O-])cc1)Nc1ccc(OC(F)F)c(Cl)c1,0.7%,18.4µM*,2.2,-4.1%,-88.8*,u
SMILES,Vif-A3F inh,SW480 rerep,Giardia killer,Vif-A3G inh,IL1B secr inh,MCF10A rereplic
COc1ccc(/C=C2\CCC/C(=C\C=N\N(C)C)C2=O)cc1,-8.3%,-22.0%,-5.9,-13.7%,-59.2*,8.2µM*
CCN(CC)c1ccc(/C=N/NC(=O)c2ccoc2C)c(O)c1,-20.6%,13µM*,4.1,-7.9%,144.1,u
c1cncc(-c2nc(NCC3COc4ccccc4O3)c3ccccc3n2)c1 (centres undefined),-3.6%,u,-6.4,-19.1%,-78.2*,u
O=C(c1ccc(CSc2nc3ccncc3n2Cc2ccccc2F)cc1)N1CCCCC1,-0.5%,x,x,-2.7%,x,x
COc1cnn(-c2ccccc2)c(=O)c1SCc1ccc(Cl)cc1Cl,0.2%,16.2%,-2.3,0.4%,-50.6*,5.7%
CCOc1ccc(NC(=O)Cn2c(=O)n(-c3ccccc3)c(=O)c3ccc(C(=O)NCc4ccc5c(c4)OCO5)cc32)cc1,-16.5%,x,x,-18.4%,x,x
CCOC(=O)/C(C#N)=N/Nc1ccccc1OC,u,-5.1%,16.0,-20.3%,5.1,1.9%
COc1ccc(/C=C2\CCc3ccccc3C2=O)cc1O,15.6%,0.517µM*,u,u,9.7,u
Cc1cc(N/N=C/c2ccc3c(c2)OCO3)nc2ccccc12,u,u,23.7,1.6%,-22.3,16.4µM*
Cc1ccccc1N/N=C1\CCCNC1=O,-16.5%,-3.2%,4.4,-0.2%,-53.8*,0.6%
Cc1nn(-c2ccc(F)cc2)c(Cl)c1/C=C1\C(=O)Nc2ccccc21,1.6%,u,13.6,u,0.0,8.2µM*
COc1ccc(NC(=O)CN2CCCN(S(=O)(=O)c3ccc(F)cc3)CC2)cc1,-2.5%,6.9%,12.3,-8.3%,-10.9,10.0%
CCOC(=O)c1c(C)n(CCNC(C)=O)c2ccc(OC)cc12,5.8%,1.0%,8.5,3.4%,10.0,15.7%
O=c1c2[nH]c3ccccc3c2ncn1CCC1=CCCCC1,-3.8%,0.1%,14.5,-2.1%,49.0,7.0%
Cc1ccc2oc(=O)c3cc(C(=O)N(Cc4ccccc4)C(C)C)sc3c2c1,5.3%,x,x,-4.4%,x,x
Cc1ccc(CNC(=O)CSc2c(C(C)C)cnc3c2c(=O)n(C)c(=O)n3C)cc1,1.0%,x,x,0.2%,x,x
O=C(Nc1ccc(CN2CCS(=O)(=O)CC2)cc1)c1ccc(C(F)(F)F)cc1,-7.9%,-0.7%,-20.6,1.2%,-19.8,2.0%
Cc1cc(Nc2cc(Cl)nc(Sc3ccc(NC(=O)C4CC4)cc3)n2)n[nH]1,6.5%,20.6µM*,16.4,-18.8%,x,34.3%
Nc1ccc(N=Nc2ccccc2)c(N)n1,-16.3%,-25.1%,-17.4,2.4%,-19.6,5.0%
O=C1c2ccccc2NC(c2ccccc2O)N1Cc1ccco1 (centres undefined),x,x,-23.0,-5.8%,x,x
CCCCN(CC)c1nc(-c2ccccc2F)nc2ccccc12,0.9%,x,x,-0.4%,x,x
